Source: PubChem BioAssay (NCI)
This is part of a sample that, as a whole, favours compounds with a hit. Of some 83,000 tested, about 20% had one in any assay.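 Step 1: grow cells in 96-well plates. Step 2: add test compound at a single concentration. Step 3: incubate 48 h. Step 4: record percent growth.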 Active and inactive are the calls of the source. Rule for the calls: active = growth percent below 10; inactive = the rest.

How the values were obtained:
Test in all cases: NCI-60 one-dose screen, 48 h (100 = growth as untreated, 0 = no growth, -100 = all killed)
Conditions in all cases: 10 µM unless noted
NCI-H23 lung = tested on: NCI-H23 lung
NCI-H226 lung = tested on: NCI-H226 lung
NCI-H322M lung = tested on: NCI-H322M lung
HOP-62 NSCLC = tested on: HOP-62 NSCLC
NCI-H460 lung = tested on: NCI-H460 lung
HOP-92 NSCLC = tested on: HOP-92 NSCLC
NCI-H522 lung = tested on: NCI-H522 lung
A549/ATCC NSCLC = tested on: A549/ATCC NSCLC
786-0 renal = tested on: 786-0 renal
COLO 205 colon = tested on: COLO 205 colon

Measured: growth

Cn1nc(CC#N)c2c(=N)n(N)cnc21
inactive: NCI-H23 lung 104% | NCI-H226 lung 108% | NCI-H322M lung 118% | HOP-62 NSCLC 101% | NCI-H460 lung 102% | HOP-92 NSCLC 98.8% | NCI-H522 lung 110% | A549/ATCC NSCLC 113% | 786-0 renal 123% | COLO 205 colon 105%

C=C1C(=O)O[C@H]2[C@H]1CC/C(COC(=O)NCC(C)c1ccc(CC(C)C)cc1)=C\CC[C@@]1(C)O[C@@H]21 (stereo not given in full)
inactive: NCI-H23 lung 30.7% | NCI-H226 lung 61.4% | HOP-62 NSCLC 82.2% | NCI-H460 lung 19.7% | A549/ATCC NSCLC 73%
active: HOP-92 NSCLC -33.3% | NCI-H522 lung -64.1% | 786-0 renal -87.7% | COLO 205 colon -50.3%

COc1cc(/C=C2\COc3ccc(-c4ccccc4)cc3C2=O)cc(OC)c1
inactive: NCI-H23 lung 70.1% | NCI-H226 lung 87.4% | NCI-H322M lung 85.9% | HOP-62 NSCLC 113% | HOP-92 NSCLC 70.3% | NCI-H522 lung 39.2% | A549/ATCC NSCLC 72% | 786-0 renal 89.3% | COLO 205 colon 107%

Cc1ccc(/C=C(/C#N)n2nnc3cccc(F)c32)cc1
active: NCI-H23 lung 4.73% | HOP-92 NSCLC -6.05% | 786-0 renal 1.78% | COLO 205 colon -19.5%
inactive: NCI-H226 lung 23% | NCI-H322M lung 16.3% | HOP-62 NSCLC 21.8% | NCI-H522 lung 11.6% | A549/ATCC NSCLC 11.5%

CCOC(=O)CCN(CC(C)C)C(=S)Nc1ccccc1
inactive: NCI-H23 lung 98.8% | NCI-H226 lung 107% | NCI-H322M lung 107% | HOP-62 NSCLC 120% | HOP-92 NSCLC 110% | NCI-H522 lung 101% | A549/ATCC NSCLC 101% | 786-0 renal 101% | COLO 205 colon 113%

N#CC(C#N)=Cc1cc2ccccc2nc1Oc1ccc(C(F)(F)F)cc1
inactive: NCI-H23 lung 81.8% | NCI-H226 lung 77.1% | NCI-H322M lung 99.2% | HOP-62 NSCLC 93.7% | HOP-92 NSCLC 48.7% | NCI-H522 lung 91.8% | A549/ATCC NSCLC 99.5% | 786-0 renal 98.8% | COLO 205 colon 101%

O=C1Nc2cc(-c3ccc(NC(=O)C4CC4)cc3)ccc2/C1=C/c1ccc[nH]1
inactive: NCI-H23 lung 61.3% | NCI-H226 lung 101% | NCI-H322M lung 86.2% | HOP-62 NSCLC 104% | HOP-92 NSCLC 129% | NCI-H522 lung 92.5% | A549/ATCC NSCLC 107% | 786-0 renal 105% | COLO 205 colon 117%

C[C@H]1[C@H](C)CC[C@]2(C(=O)NCC#CCN3CCN(C)CC3)CC[C@]3(C)C(=CC[C@@H]4[C@@]5(C)Cc6c([nH]c7ccccc67)C(C)(C)[C@@H]5CC[C@]43C)[C@H]12
inactive: NCI-H23 lung 100% | NCI-H226 lung 100% | NCI-H322M lung 92.8% | HOP-62 NSCLC 93.1% | HOP-92 NSCLC 63.8% | NCI-H522 lung 82.6% | A549/ATCC NSCLC 69.7% | 786-0 renal 66.9% | COLO 205 colon 53.1%

Nc1nc(Nc2ccccc2SSc2ccccc2Nc2nc(N)nc(-c3cccs3)n2)nc(-c2ccsc2)n1
active: HOP-62 NSCLC -41.2%
inactive: NCI-H23 lung 59.5% | NCI-H226 lung 85.2% | NCI-H322M lung 90.6% | HOP-92 NSCLC 104% | NCI-H522 lung 85.3% | A549/ATCC NSCLC 18.4% | 786-0 renal 93.6% | COLO 205 colon 97.8%

N#CC1=C(N)Oc2c(ccc3ccccc23)C1c1ccccc1Cl (stereo not given)
active: NCI-H522 lung -7.02% | COLO 205 colon -1.64%
inactive: NCI-H23 lung 30.9% | NCI-H226 lung 69.3% | NCI-H322M lung 54.7% | HOP-62 NSCLC 49.9% | HOP-92 NSCLC 80.6% | A549/ATCC NSCLC 22.4% | 786-0 renal 27.7%

CC(C)N1C(=O)/C(=C2\SC(=S)N(C(C)C)C2=O)SC1=S
inactive: NCI-H23 lung 94% | NCI-H226 lung 101% | NCI-H322M lung 94% | HOP-62 NSCLC 95.5% | HOP-92 NSCLC 72.3% | NCI-H522 lung 90.6% | A549/ATCC NSCLC 93.8% | COLO 205 colon 110%

COc1ccc(NC(N)=NCCCOc2ccc(F)cc2)cc1
active: COLO 205 colon -0.958%
inactive: NCI-H23 lung 64.4% | NCI-H226 lung 91% | NCI-H322M lung 88.1% | HOP-62 NSCLC 74.2% | HOP-92 NSCLC 80.8% | NCI-H522 lung 85.5% | A549/ATCC NSCLC 73.1% | 786-0 renal 89.1%

CCOC(=O)c1cc(C(=O)c2cc(OC)cc(OC)c2)n2ccc3ccccc3c12
inactive: NCI-H23 lung 81.5% | NCI-H226 lung 91.8% | NCI-H322M lung 91.1% | HOP-62 NSCLC 70.7% | NCI-H460 lung 101% | HOP-92 NSCLC 111% | NCI-H522 lung 83.3% | A549/ATCC NSCLC 77.9% | COLO 205 colon 115%

CCCCCCOc1ccc(/C=N/Nc2cc(C)nc3ccc(Cl)cc23)cc1
inactive: NCI-H23 lung 68.3% | NCI-H226 lung 87.8% | NCI-H322M lung 14.6% | HOP-92 NSCLC 69.5%
active: HOP-62 NSCLC -51.6% | NCI-H522 lung -42.9% | A549/ATCC NSCLC -43.1% | 786-0 renal -82.2% | COLO 205 colon -48.4%

CCc1ccc(-c2cn3ccnc3c(-c3ccc4ncn(Cc5ccccc5)c4c3)n2)cc1
inactive: NCI-H23 lung 77% | NCI-H226 lung 98.5% | NCI-H322M lung 99.1% | HOP-62 NSCLC 82.1% | HOP-92 NSCLC 63.9% | NCI-H522 lung 54.1% | A549/ATCC NSCLC 54.6% | 786-0 renal 61.9% | COLO 205 colon 65.8%

COc1cc(F)c(/C=C/c2cc(/C=C/c3cc(OC)c(OC)cc3F)on2)cc1OC
inactive: NCI-H23 lung 79.4% | NCI-H226 lung 56.8% | NCI-H322M lung 96% | HOP-62 NSCLC 107% | HOP-92 NSCLC 88.4% | NCI-H522 lung 62.3% | A549/ATCC NSCLC 81.3% | 786-0 renal 87.3% | COLO 205 colon 80%

O=C1Nc2cc(-c3ccc(NS(=O)(=O)c4ccccc4)cc3)ccc2/C1=C/c1ccc[nH]1
inactive: NCI-H23 lung 29.9% | NCI-H226 lung 65.9% | NCI-H322M lung 49.6% | HOP-62 NSCLC 106% | HOP-92 NSCLC 95.7% | NCI-H522 lung 76.4% | A549/ATCC NSCLC 86.6% | 786-0 renal 108% | COLO 205 colon 125%

COc1ccc(CCn2cncc2-c2c[nH]c3ccccc23)cc1
inactive: NCI-H23 lung 82% | NCI-H226 lung 81.3% | NCI-H322M lung 92.8% | HOP-62 NSCLC 72.8% | NCI-H460 lung 92.5% | HOP-92 NSCLC 60.7% | NCI-H522 lung 83.7% | A549/ATCC NSCLC 99.2% | COLO 205 colon 96.9%

COc1cc(NCCCCCNC(C)(C)C)c2ncccc2c1
inactive: NCI-H23 lung 93.1% | NCI-H226 lung 86.5% | NCI-H322M lung 93.3% | HOP-62 NSCLC 92.7% | HOP-92 NSCLC 79.4% | NCI-H522 lung 67.8% | A549/ATCC NSCLC 88.1% | 786-0 renal 95.6% | COLO 205 colon 110%

O=C(C1CCC1)N1N=C(c2ccc(-n3ccc(C(F)(F)F)n3)cc2)CC1c1ccc[nH]1 (stereo not given)
inactive: NCI-H23 lung 101% | NCI-H226 lung 107% | NCI-H322M lung 90.1% | HOP-62 NSCLC 108% | HOP-92 NSCLC 130% | NCI-H522 lung 84.7% | A549/ATCC NSCLC 89.3% | 786-0 renal 95.8% | COLO 205 colon 113%

O=C(NO)c1ccc(-n2nc(-c3ccccc3)c3ccccc32)cc1
active: NCI-H522 lung 6.17%
inactive: NCI-H23 lung 49.9% | NCI-H226 lung 56.4% | NCI-H322M lung 46.9% | HOP-62 NSCLC 29.7% | HOP-92 NSCLC 62.9% | A549/ATCC NSCLC 41.7% | COLO 205 colon 49%

COc1ccc(NC(=O)c2cc(NCc3cc(O)ccc3O)ccc2O)cc1
active: NCI-H522 lung -0.814%
inactive: NCI-H23 lung 90.4% | NCI-H226 lung 97% | NCI-H322M lung 91.1% | HOP-62 NSCLC 101% | HOP-92 NSCLC 106% | A549/ATCC NSCLC 78.7% | 786-0 renal 107% | COLO 205 colon 113%

CCCCCCCCOc1ccc(/C=N/Nc2cc(C)nc3ccc(Br)cc23)cc1
inactive: NCI-H23 lung 81.9% | NCI-H226 lung 97.4% | NCI-H322M lung 95.6% | HOP-62 NSCLC 87.5% | HOP-92 NSCLC 105% | NCI-H522 lung 71.6% | A549/ATCC NSCLC 27.9% | 786-0 renal 28.9% | COLO 205 colon 83.9%

N/C(=N\C(N)=N\c1nc2ccccc2s1)c1cccc(Cl)c1
active: HOP-62 NSCLC -8.36% | A549/ATCC NSCLC 9.74%
inactive: NCI-H23 lung 58.4% | NCI-H226 lung 85.6% | NCI-H322M lung 97.7% | HOP-92 NSCLC 108% | NCI-H522 lung 87.5% | 786-0 renal 94.4% | COLO 205 colon 101%

COc1cc(-c2csc(NC(=O)c3cc(F)cc(C(F)(F)F)c3)n2)cc(OC)c1OC
inactive: NCI-H23 lung 49.8% | NCI-H226 lung 27.7% | NCI-H322M lung 68% | HOP-62 NSCLC 39.3% | HOP-92 NSCLC 51.2% | A549/ATCC NSCLC 64.4% | 786-0 renal 29.4% | COLO 205 colon 25.5%
active: NCI-H522 lung -10.8%

COc1cc2nc(-c3ccc(Cl)cc3)cc(OCCCN3CCC(O)CC3)c2cc1OC
inactive: NCI-H23 lung 76.1% | HOP-62 NSCLC 63.2% | NCI-H460 lung 23.8% | HOP-92 NSCLC 38.1% | NCI-H522 lung 33.4% | A549/ATCC NSCLC 34.9% | 786-0 renal 75.2% | COLO 205 colon 23.8%
active: NCI-H226 lung 3.82%

O=C(CSc1nc2ccccc2[nH]1)NCc1ccccc1
inactive: NCI-H23 lung 100% | NCI-H226 lung 95.9% | NCI-H322M lung 97.4% | HOP-62 NSCLC 88.5% | HOP-92 NSCLC 105% | NCI-H522 lung 98.3% | A549/ATCC NSCLC 100% | 786-0 renal 102% | COLO 205 colon 111%

O=C(NCCNc1nccc(-c2c(-c3cccc(F)c3)nc3sccn23)n1)c1ccc(Cl)cc1
inactive: NCI-H23 lung 73.5% | NCI-H226 lung 51.2% | NCI-H322M lung 66.3% | HOP-62 NSCLC 91.9% | HOP-92 NSCLC 87.1% | NCI-H522 lung 68.4% | A549/ATCC NSCLC 34.8% | 786-0 renal 54.6% | COLO 205 colon 29.8%

CCCCC/C=C/C(C)=C/C1CC(C)C/C=C/CCC(O)C(OC(N)=O)CCC(C)CC(O)C(C)C(=O)O1 (stereo not given)
inactive: NCI-H23 lung 97.6% | NCI-H226 lung 104% | NCI-H322M lung 101% | HOP-62 NSCLC 82.7% | HOP-92 NSCLC 24.5% | NCI-H522 lung 79.2% | A549/ATCC NSCLC 85% | 786-0 renal 77.9% | COLO 205 colon 121%
